# Results published in PubChem BioAssay (NCATS).
# Values joined by “and” are separate entries in the source; they are usually repeats but may differ in a detail not shown here. Identical values can stand only once. Records with an inconclusive call do not appear. Entries that show only a call come without a potency. More than one record can exist for a structure, and the calls need not agree. Values without a mark were called inactive. Active and inactive are the calls of the source. The call rests on the fitted dose curve; in most records, active means well fitted curve in the direction sought with a large enough effect; inconclusive means small, poorly fitted or top-dose-only effect, or another doubt; inactive means no such curve, though single readings can be large; an effect the other way counts as inactive or inconclusive.
# Key:
# [1] = tested on: W2; assay: qHTS profiling for inhibitors of Plasmodium falciparum proliferation (AID 504749); further: nearly all actives have a fitted effect of over 60% in size; conditions: P. falciparum in erythrocytes, SYBR Green DNA, 72 h; series mostly up to 28.7 µM
# Method in brief: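 Infected RBCs, 0.3% parasitemia/2.5% Hct final; cpd 72 h, 37 C, 5% CO2; lysis buffer with saponin/triton/SYBR Green I, o/n RT dark; FI 485/535; norm. to artemisinin (0.29 uM) and DMSO.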
# [2] = tested on: CRL-7250; assay: Cytotoxic Profiling of Annotated Libraries Using Quantitative High-Throughput Screening (AID 1296008); conditions: Five cell lines viability, CellTiter-Glo ATP luminescence, 48-72 h; max response: hits give low values; further: nearly all actives have a fitted effect of over 60% in size; further: potency means the concentration at half of the fitted maximal effect
# Method in brief: (§1)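 Cytotoxicity was measured as CellTiter-Glo ATP luminescence, read after 10 min at room temperature. Compound treatment of the cells lasted 48 or 72 hr at 37 degrees Celsius in a qHTS format.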
# [3] = tested on: HEK293; assay: as above; conditions: Five cell lines viability, CellTiter-Glo ATP luminescence, 48-72 h; max response: hits give low values
# Method in brief: as §1
# [4] = tested on: HaCat; assay: as above; conditions: Five cell lines viability, CellTiter-Glo ATP luminescence, 48-72 h; max response: hits give low values
# Method in brief: as §1
# [5] = tested on: KB-3-1; assay: as above; conditions: Five cell lines viability, CellTiter-Glo ATP luminescence, 48-72 h; max response: hits give low values
# Method in brief: as §1
# [6] = tested on: NIH3T3; assay: as above; conditions: Five cell lines viability, CellTiter-Glo ATP luminescence, 48-72 h; max response: hits give low values
# Method in brief: as §1
# [7] = tested on: HACAT; assay: qHTS assay to identify novel small-molecules to repurpose for Merkel cell carcinoma treatment (AID 1296009); conditions: MCC and control cell lines, CellTiter-Glo viability, 72 h; at 44.8 µM (top of the series) unless noted; further: nearly all actives have a fitted effect of over 60% in size
# Method in brief: (§2)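 72 hr, 37 degree celsius; NPC 8-pt / MIPE 11-pt dose response; compound pinned in DMSO; CellTiter-Glo, 10 min RT, luminescence; normalized to no-cell and DMSO controls.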
# [8] = tested on: MCC-13; assay: as above; conditions: MCC and control cell lines, CellTiter-Glo viability, 72 h; series mostly up to 46 µM
# Method in brief: as §2
# [9] = tested on: MCC-26; assay: as above; conditions: MCC and control cell lines, CellTiter-Glo viability, 72 h; series mostly up to 46 µM
# Method in brief: as §2
# [10] = tested on: MKL-1; assay: as above; conditions: MCC and control cell lines, CellTiter-Glo viability, 72 h; series mostly up to 46 µM
# Method in brief: as §2
# [11] = tested on: MKL-2; assay: as above; conditions: MCC and control cell lines, CellTiter-Glo viability, 72 h; series mostly up to 46 µM
# Method in brief: as §2
# [12] = tested on: NIH3T3; assay: as above; conditions: MCC and control cell lines, CellTiter-Glo viability, 72 h; at 44.8 µM (top of the series) unless noted
# Method in brief: as §2
# [13] = tested on: UISO; assay: as above; conditions: MCC and control cell lines, CellTiter-Glo viability, 72 h; series mostly up to 46 µM
# Method in brief: as §2
# [14] = tested on: WaGa; assay: as above; conditions: MCC and control cell lines, CellTiter-Glo viability, 72 h; series mostly up to 46 µM
# Method in brief: as §2
# [15] = tested on: C33A; assay: Primary qHTS to identify gynecologic anti-cancer compounds using libraries of approved drugs and bioactive compounds (AID 1345084); conditions: Gynecologic cancer cell panel viability, ATPlite luminescence, 48 h; series mostly up to 57.5 µM; further: nearly all actives have a fitted effect of over 55% in size; further: potency means the concentration at half of the fitted maximal effect
# Method in brief: (§3)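 Cells, 1,000 per well, were allowed to settle for 16 h at 37 C before compound addition. Five concentrations were tested for 48 h, and viability was read by ATPlite luminescence after 15 min at room temperature.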
# [16] = tested on: CAOV3; assay: as above; conditions: Gynecologic cancer cell panel viability, ATPlite luminescence, 48 h; series mostly up to 57.5 µM
# Method in brief: as §3
# [17] = tested on: CASKI; assay: as above; conditions: Gynecologic cancer cell panel viability, ATPlite luminescence, 48 h; series mostly up to 57.5 µM
# Method in brief: as §3
# [18] = tested on: Es-2; assay: as above; conditions: Gynecologic cancer cell panel viability, ATPlite luminescence, 48 h; series mostly up to 57.5 µM
# Method in brief: as §3
# [19] = tested on: HeLa; assay: as above; conditions: Gynecologic cancer cell panel viability, ATPlite luminescence, 48 h; series mostly up to 57.5 µM
# Method in brief: as §3
# [20] = tested on: HEK293T; assay: qHTS assay to identify novel small-molecules to repurpose for Merkel cell carcinoma treatment (AID 1296009); conditions: MCC and control cell lines, CellTiter-Glo viability, 72 h; at 44.8 µM (top of the series) unless noted; further: nearly all actives have a fitted effect of over 60% in size
# Method in brief: as §2
smiles,measurement,setting,value
Nc1nc2c(ncn2CCC(CO)CO)c(=O)[nH]1,Potency,[1],inactive
same,max response,[2],-22.4% and -4.66%
same,max response,[3],-4.76% and -4.47%
same,outcome,[4],inactive
same,max response,[5],13.5% and 1.71%
same,max response,[6],1.75%
same,outcome,[6],inactive
same,outcome,[7],inactive
same,Potency,[8],inactive
same,Potency,[9],inactive
same,Potency,[10],inactive
same,Potency,[11],inactive
same,outcome,[12],inactive
same,Potency,[13],inactive
same,Potency,[14],inactive
same,Potency,[15],inactive
same,Potency,[16],inactive
same,Potency,[17],inactive
same,Potency,[18],inactive
same,Potency,[19],inactive
CC(C)(C(=O)O)c1ccc(C(O)CCCN2CCC(C(O)(c3ccccc3)c3ccccc3)CC2)cc1 (centres undefined),max response,[2],-9.99%
same,outcome,[2],inactive
same,max response,[3],4.11%
same,outcome,[3],inactive
same,outcome,[4],inactive
same,max response,[5],-2.58% and -5.29%
same,outcome,[6],inactive
same,outcome,[7],inactive
same,outcome,[20],inactive
same,Potency,[8],inactive
same,Potency,[9],inactive
same,Potency,[10],inactive
same,Potency,[11],inactive
same,outcome,[12],inactive
same,Potency,[13],inactive
same,Potency,[14],inactive
same,Potency,[15],inactive
same,Potency,[16],inactive
same,Potency,[17],inactive
same,Potency,[18],inactive
same,Potency,[19],inactive
CCCCOc1cc(C(=O)OCCN(CC)CC)ccc1N,Potency,[1],inactive
same,max response,[2],-0.166%
same,outcome,[2],inactive
same,max response,[3],-17.2% and -4.15%
same,max response,[4],1.81%
same,outcome,[4],inactive
same,Potency,[5],4.95 µM (active)
same,max response,[5],6.85%
same,outcome,[6],inactive
same,outcome,[7],inactive
same,Potency,[8],inactive
same,Potency,[9],inactive
same,Potency,[10],inactive
same,Potency,[11],inactive
same,outcome,[12],inactive
same,Potency,[13],inactive
same,Potency,[14],inactive
same,Potency,[15],inactive
same,Potency,[16],inactive
same,Potency,[17],inactive
same,Potency,[18],inactive
same,Potency,[19],inactive
CN1CCOC(c2ccccc2)c2ccccc2C1 (centres undefined),max response,[2],2.8%
same,outcome,[2],inactive
same,max response,[3],-2.69%
same,outcome,[3],inactive
same,max response,[4],-15.1% and -5.19%
same,max response,[5],-9.99% and 4.82%
same,max response,[6],2.98%
same,outcome,[6],inactive
same,outcome,[20],inactive
same,Potency,[8],inactive
same,Potency,[9],inactive
same,Potency,[10],inactive
same,Potency,[11],inactive
same,outcome,[12],inactive
same,Potency,[13],inactive
same,Potency,[14],inactive
same,Potency,[15],inactive
same,Potency,[17],inactive
same,Potency,[18],inactive
same,Potency,[19],inactive
CC(C)(O)c1ccccc1CC[C@@H](SCC1(CC(=O)O)CC1)c1cccc(/C=C/c2ccc3ccc(Cl)cc3n2)c1,max response,[2],-23.3%
same,max response,[3],4.81%
same,outcome,[4],inactive
same,max response,[5],-11.2% and 6.98%
same,max response,[6],-22.4%
same,outcome,[6],inactive
same,outcome,[7],inactive
same,Potency,[8],inactive
same,Potency,[9],inactive
same,Potency,[10],inactive
same,Potency,[11],inactive
same,outcome,[12],inactive
same,Potency,[13],inactive
same,Potency,[14],inactive
same,Potency,[15],inactive
same,Potency,[17],inactive
same,Potency,[18],inactive
same,Potency,[19],inactive
C[C@H]1O[C@H](O[C@H]2[C@H](O)[C@@H](O)[C@@H](O[C@H]3[C@H](O)[C@@H](O)[C@H](O)O[C@@H]3CO)O[C@@H]2CO)[C@H](O)[C@@H](O)[C@@H]1N[C@H]1C=C(CO)[C@@H](O)[C@H](O)[C@H]1O,outcome,[2],inactive
same,outcome,[3],inactive
same,outcome,[4],inactive
same,max response,[5],-3.3%
same,outcome,[6],inactive
same,outcome,[7],inactive
same,outcome,[20],inactive
same,Potency,[8],inactive
same,Potency,[9],inactive
same,Potency,[10],inactive
same,Potency,[11],inactive
same,outcome,[12],inactive
same,Potency,[13],inactive
same,Potency,[14],inactive
same,Potency,[15],inactive
same,Potency,[16],inactive
same,Potency,[17],inactive
same,Potency,[18],inactive
same,Potency,[19],inactive
C[C@]12CC[C@@H]3c4ccc(O)cc4CC[C@H]3[C@@H]1CC[C@@H]2OC(=O)CCC1CCCC1,max response,[2],-19.6%
same,outcome,[2],inactive
same,max response,[3],-8.4%
same,outcome,[4],inactive
same,max response,[5],-5.64% and 15.4%
same,max response,[6],2.8%
same,outcome,[7],inactive
same,Potency,[8],inactive
same,Potency,[9],inactive
same,Potency,[10],inactive
same,Potency,[11],inactive
same,Potency,[13],inactive
same,Potency,[14],inactive
same,Potency,[15],inactive
same,Potency,[16],inactive
same,Potency,[17],inactive
same,Potency,[18],inactive
same,Potency,[19],10 µM (active) and 20 µM (active)
CCOc1nc2cccc(C(=O)O)c2n1Cc1ccc(-c2ccccc2-c2nn[nH]n2)cc1,max response,[2],-0.772%
same,outcome,[2],inactive
same,max response,[3],-7.13% and 4.6%
same,max response,[4],-22.9% and -2.42%
same,max response,[5],-0.374% and 6.58%
same,max response,[6],4.21%
same,outcome,[6],inactive
same,Potency,[8],inactive
same,Potency,[9],inactive
same,Potency,[10],inactive
same,Potency,[11],inactive
same,outcome,[12],inactive
same,Potency,[13],inactive
same,Potency,[14],inactive
same,Potency,[15],inactive
same,Potency,[17],inactive
same,Potency,[18],inactive
same,Potency,[19],inactive
O=C(O)[C@@H]1CSCN1,max response,[2],-15.8%
same,outcome,[3],inactive
same,outcome,[4],inactive
same,max response,[5],0.966%
same,outcome,[6],inactive
same,outcome,[7],inactive
same,outcome,[20],inactive
same,Potency,[8],inactive
same,Potency,[9],inactive
same,Potency,[10],inactive
same,Potency,[11],inactive
same,outcome,[12],inactive
same,Potency,[13],inactive
same,Potency,[14],inactive
same,Potency,[15],inactive
same,Potency,[16],inactive
same,Potency,[17],inactive
same,Potency,[18],inactive
same,Potency,[19],inactive
C/C(=C(\CCOP(=O)(O)O)SC(=O)c1ccccc1)N(C=O)Cc1cnc(C)nc1N,max response,[2],-3.12%
same,outcome,[3],inactive
same,outcome,[4],inactive
same,max response,[5],9.44%
same,outcome,[6],inactive
same,outcome,[7],inactive [at 4.96 µM]
same,outcome,[20],inactive [at 4.96 µM]
same,"activity change, negative = cytotoxicity",[8],-6.17% [at 4.84 µM]
same,"activity change, negative = cytotoxicity",[9],20.3% [at 4.84 µM]
same,"activity change, negative = cytotoxicity",[10],2.11% [at 4.84 µM]
same,"activity change, negative = cytotoxicity",[11],12.5% [at 4.84 µM]
same,outcome,[12],inactive [at 4.96 µM]
same,"activity change, negative = cytotoxicity",[13],22.4% [at 4.84 µM]
same,"activity change, negative = cytotoxicity",[14],24.3% [at 4.84 µM]
same,"activity change, negative = cytotoxicity",[15],4.02% [at 6.55 µM]
same,"activity change, negative = cytotoxicity",[16],-0.0932% [at 6.55 µM]
same,"activity change, negative = cytotoxicity",[17],2.61% [at 6.55 µM]
same,"activity change, negative = cytotoxicity",[18],-4.63% [at 6.55 µM]
same,"activity change, negative = cytotoxicity",[19],3.42% [at 6.55 µM]
